The nature of assay [1]: qHTS assay for small molecules that induce genotoxicity in human embryonic kidney cells expressing luciferase-tagged ATAD5 (AID 651632). Note: nearly all actives have a fitted effect of over 15% in size. Note: potency is the fitted concentration of half-maximal effect. Put shortly: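 Test compounds were delivered by pin tool onto HEK293T reporter cells (2,000/well) expressing ATAD5 fused to luciferase. After 16 hr at 37C, 5% CO2, Amplite was added for 30 min at room temperature and luminescence was measured.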
A general note: Quantitative high-throughput screening tests each substance at several concentrations.

A short description of assay [2]: qHTS assay for small molecule agonists of the p53 signaling pathway - cell viability (AID 651633; calls by dose curve;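 note: p53RE-bla HCT reporter cells with a stable beta-lactamase p53 reporter; series mostly up to about 83 µM; nearly all actives have a fitted effect of over 30% in size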). A digest of the protocol: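 Viability counter-read: CellTiter-Glo luminescence (30 min, room temperature) in the same p53RE-bla plates. These plates had been exposed to compounds for 16 h at 37 C.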
Assay [3] can be described thus: qHTS assay for small molecules that induce genotoxicity in human embryonic kidney cells expressing luciferase-tagged ATAD5 - cell viability (AID 651634; calls by dose curve; note: nearly all actives have a fitted effect of over 25% in size). Put shortly: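 Quantitative high-throughput format. HEK293T cells expressing ATAD5 fused to luciferase were plated at 2,000 cells/well and treated 15.5 hr with compound versus DMSO. Viability was determined by fluorescent live-cell protease substrate, 30 min at 37C.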

Assay [4] can be described thus: qHTS assay for small molecule disruptors of the mitochondrial membrane potential - cell viability (AID 720634; calls by dose curve; note: nearly all actives have a fitted effect of over 20% in size; note: potency is the fitted concentration of half-maximal effect). A digest of the protocol:
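Same-well counter-screen: following the MMP dye addition, CellTiter-Glo was added to 1 hr compound-treated HepG2 cells and luminescence read after 30 min at room temperature.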

A short description of assay [5]: qHTS assay for small molecule disruptors of the mitochondrial membrane potential (AID 720635). Note: potency is the fitted concentration of half-maximal effect. Put shortly: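 Mitochondrial membrane potential tracked with Mito-MPS dye, red aggregates (ex 540/em 590 nm) against green monomers (ex 490/em 535 nm). Compound treatment 1 hr at 37C, dye 30 min in HepG2.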
A short description of assay [6]: qHTS assay to test for compound auto fluorescence at 590 nm (red) in HepG2 cells (AID 720674). A digest of the protocol: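 1 hr compound incubation on HepG2 cells, 37 C, 5% CO2; plate read ex 540 nm / em 590 nm; intensities reported as Rose Bengal sodium equivalents.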
Assay [7] in a line: qHTS assay to test for compound auto fluorescence at 535 nm (green) in HepG2 cells (AID 720675).
Assay [8] can be described thus: qHTS assay to test for compound auto fluorescence at 460 nm (blue) in HEK293 cells (AID 720678). A digest of the protocol: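 Cells were seeded and left to adhere for 4-5 hr at 37C. Compounds were then pin-transferred. After an overnight incubation at 37C under 5% CO2, intrinsic fluorescence at 405/460 nm was measured and referenced to triamterene.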
Assay [9] is described as follows: qHTS assay to test for compound auto fluorescence at 590 nm (red) in HEK293 cells (AID 720679). A digest of the protocol:
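Each well held 2,000 HEK293 cells in medium containing 10% dialyzed FBS. Following 4-5 hr attachment at 37C, 23 nL test compound or DMSO was added; plates sat overnight, and red fluorescence (540/590nm) was recorded.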

Assay [10] in a line: qHTS assay to test for compound auto fluorescence at 535 nm (green) in HEK293 cells (AID 720680).
Assay [11] in a line: qHTS assay to test for compound auto fluorescence at 460 nm (blue) in HEK293 cell free culture (AID 720681). Put shortly:
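Blue fluorescence (Ex 405/Em 460 nm, triamterene-equivalent) was read immediately after pin transfer of compound or DMSO into medium (DMEM, 10% FBS) without cells.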

Assay [12] can be described thus: qHTS assay to test for compound auto fluorescence at 535 nm (green) in HEK293 cell free culture (AID 720682). A digest of the protocol: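 Intrinsic compound fluorescence is measured in culture medium containing 10% FBS, with excitation at 485 nm and detection at 535 nm, referenced to fluorescein.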
Assay [13] in a line: qHTS assay to test for compound auto fluorescence at 590 nm (red) in HEK293 cell free culture (AID 720683). A digest of the protocol:
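Red-channel autofluorescence of compounds in culture medium (DMEM, 10% FBS), no cells, measured at 540/590 nm. Rose Bengal sodium is the reference fluorophore for equivalence.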

A short description of assay [14]: qHTS assay to test for compound auto fluorescence at 590 nm (red) in HepG2 cell free culture (AID 720684). A digest of the protocol:
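No cells present: MEM + 10% FBS only. Compound pinned in, red label read (540/590 nm). Activity = fluorescence equivalent to Rose Bengal sodium.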

Assay [15] in a line: qHTS assay to test for compound auto fluorescence at 460 nm (blue) in HepG2 cell free culture (AID 720685). A digest of the protocol:
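Cell-free plates of MEM plus 10% FBS received 23 nL compound or DMSO vehicle; blue-channel (405/460 nm) intensity scored against triamterene as reference fluorophore.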

Assay [16] is described as follows: qHTS assay to test for compound auto fluorescence at 535 nm (green) in HepG2 cell free culture (AID 720686).
A short description of assay [17]: qHTS assay to test for compound auto fluorescence at 460 nm (blue) in HepG2 cells (AID 720687). A digest of the protocol: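 Blue-channel autofluorescence (Ex/Em 405/460 nm, triamterene-equivalent) was measured after 1 hr compound exposure at 37 C, 5% CO2. Cells were HepG2, plated overnight at 37 C in MEM plus 10% FBS.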
The target of assay [18] is Glucocorticoid receptor (Homo sapiens) (UniProt P04150). As to the kind of experiment: qHTS assay to identify small molecule agonists of the glucocorticoid receptor (GR) signaling pathway (AID 720691; active = well fitted activation curve with a large enough effect in the signal ratio in the repeat runs, not every such curve was filed as active; the % refers to the signal ratio). A digest of the protocol:
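A HeLa cervical cancer line expressing GR and a glucocorticoid response element-driven beta-lactamase gene is treated with compounds for 18 h; LiveBLAzer B/G FRET substrate is then applied and fluorescence read.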

The target is the same in assay [19]. Description: qHTS assay to identify small molecule antagonists of the glucocorticoid receptor (GR) signaling pathway (AID 720692; active = well fitted inhibition curve with a large enough effect in the signal ratio in the repeat runs, not every such curve was filed as active; the % refers to the signal ratio; note: potency is the fitted concentration of half-maximal effect). Put shortly:
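GRE-bla HeLa line, dex-stimulated (5 nM final). Compound exposure 18 h, 37 C. Beta-lactamase FRET read after 2 h RT substrate.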

Assay [20] is described as follows: qHTS assay for small molecule agonists of the p53 signaling pathway (AID 651631; calls by dose curve; note: nearly all actives have a fitted effect of over 15% in size; note: potency is the fitted concentration of half-maximal effect). A digest of the protocol:
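Fluorescence intensity from cleaved LiveBLAzer B/G substrate (2 h, room temperature) served as the signal. Beforehand, HCT-116 reporter cells bearing p53 response elements were treated 16 h at 37 °C with DMSO-dissolved compounds.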

Where “and” joins values, the source holds several entries; their conditions need not be identical. Equal entries are not always repeated. Results filed as inconclusive are left out. A structure can be active in one record and inactive in another. Calls of active or inactive are those of the source. Unless noted, calls come from the whole dose curve; as a rule, active = well fitted curve in the direction sought with a large enough effect in the repeat runs; inconclusive = weak or mixed curves; inactive = no such curve, though single readings can be large; an effect the other way counts as inactive or inconclusive.

Sequence of Glucocorticoid receptor (Homo sapiens) (P04150 whole entry, looked up): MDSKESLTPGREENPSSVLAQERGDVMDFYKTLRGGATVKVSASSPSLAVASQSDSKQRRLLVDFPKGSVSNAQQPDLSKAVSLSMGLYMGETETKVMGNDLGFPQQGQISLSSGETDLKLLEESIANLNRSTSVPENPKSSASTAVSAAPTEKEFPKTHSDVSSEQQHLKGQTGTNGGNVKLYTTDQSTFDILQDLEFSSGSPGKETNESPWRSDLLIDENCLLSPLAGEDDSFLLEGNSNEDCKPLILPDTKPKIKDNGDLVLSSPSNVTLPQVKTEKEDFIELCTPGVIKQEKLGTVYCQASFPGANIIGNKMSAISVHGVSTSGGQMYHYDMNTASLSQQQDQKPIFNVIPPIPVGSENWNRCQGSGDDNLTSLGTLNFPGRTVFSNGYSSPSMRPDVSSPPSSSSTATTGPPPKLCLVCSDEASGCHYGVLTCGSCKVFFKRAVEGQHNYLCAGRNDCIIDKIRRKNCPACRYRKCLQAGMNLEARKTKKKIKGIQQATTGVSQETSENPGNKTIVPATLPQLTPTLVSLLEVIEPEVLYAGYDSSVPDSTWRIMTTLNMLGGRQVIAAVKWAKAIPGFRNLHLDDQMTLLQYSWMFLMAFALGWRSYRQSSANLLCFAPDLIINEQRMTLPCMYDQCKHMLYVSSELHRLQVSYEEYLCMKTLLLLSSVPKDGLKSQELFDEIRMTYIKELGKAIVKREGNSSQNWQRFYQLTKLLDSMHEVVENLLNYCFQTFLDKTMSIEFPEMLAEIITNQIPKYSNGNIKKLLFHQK

`Cc1nc(N(C)C)nc(OC(=O)N(C)C)c1C`: the Potency result in [1], in assay [2], in assay [3], in assay [4], in assay [5] and in assay [18] was “inactive” throughout. For the same compound, the Potency entry in [19] was “inactive”. Besides, the outcome in [6], in assay [7], in assay [8], in assay [9], in assay [10] and in assay [11] was inactive. Moreover, the call in assay [12], in [13], in assay [14], in assay [15], in assay [16] and in assay [17] was inactive.
`CC(C)c1ccc(OP(=O)(Oc2ccc(C(C)C)cc2)Oc2ccc(C(C)C)cc2)cc1`: the Potency entry in assay [20], in assay [3] and in assay [18] was “inactive” each time. The result in assay [6], in assay [7], in [9], in assay [10], in [11] and in assay [12] was inactive. Further, the outcome in [13], in [14], in assay [15], in assay [16] and in assay [17] was inactive.
As to `CCOP(=O)(SC(C)CC)N1CCSC1=O` (centres undefined), the Potency entry in assay [1], in assay [2], in [3], in [4] and in [5] was “inactive” throughout. Moreover, the compound was called inactive in assay [6], in [7], in assay [8], in [9], in assay [10] and in assay [11]. Also, the result in assay [12], in assay [13], in [14], in [15], in [16] and in [17] was inactive.
As for `CN1CC[C@]23c4c5ccc(O)c4O[C@H]2[C@@H](O)C=C[C@H]3[C@H]1C5`, the Potency entry in assay [1], in [3], in [4], in assay [5], in [18] and in assay [19] was “inactive” throughout. For the same compound, the compound was called inactive in assay [6], in [7], in assay [8], in assay [9], in [10] and in [11]. The result in [12], in assay [13], in assay [14], in [15], in [16] and in [17] was inactive.
On to `C=CC(C)(CCC=C(C)C)OC(=O)c1ccccc1N` (centres undefined), for which the Potency result in assay [20], in assay [4] and in [18] was “inactive” in each case. The result in assay [6], in assay [7], in assay [8], in assay [9], in [10] and in assay [11] was inactive. In addition, the compound was called inactive in assay [12], in assay [13], in [14], in assay [15], in assay [16] and in assay [17].
With `CCOP(=S)(OCC)Oc1ccc(S(C)=O)cc1` (centres undefined), the Potency result in assay [1], in assay [3], in [4] and in [5] was “inactive” in each case. In addition, the outcome in assay [6], in assay [7], in [8], in [9], in [10] and in assay [11] was inactive. In addition, the result in assay [12], in [13], in [14], in assay [15] and in [17] was inactive.
For `C[N+]1(CCC(C(N)=O)(c2ccccc2)c2ccccc2)CCCCC1`, the Potency result in [1], in assay [2], in [3], in assay [4], in assay [5] and in assay [18] was “inactive” throughout. Moreover, the Potency entry in assay [19] was “inactive”. Besides, the outcome in assay [6], in assay [7], in assay [8], in [9], in assay [10] and in assay [11] was inactive. Moreover, the compound was called inactive in [12], in [13], in assay [14], in assay [15], in assay [16] and in assay [17].
As for `O=[N+]([O-])/C=C/c1ccccc1`, the Potency in [20] is 2.47 µM (active) and 2.43 µM (active); in [4], 62.1 µM (active) and inactive; in [19], 15.7 µM (active) and 17.4 µM (active). The result in [6], in assay [7], in assay [8], in [9], in [10] and in assay [12] was inactive. Besides, the compound was called inactive in assay [13], in assay [14], in [15] and in assay [17].
For `C=C(C)C(=O)OCCCCOC(=O)C(=C)C`, the Potency entry in assay [1], in [2], in assay [3], in [4], in [18] and in [19] was “inactive” in each case. The compound was classed as inactive in [6], in [7], in [8], in assay [9], in assay [10] and in assay [11]. For the same compound, the call in assay [12], in assay [13], in assay [14], in assay [15], in assay [16] and in [17] was inactive.
In the case of `CN(C1CCCCC1)C1CCCCC1`, the Potency entry in assay [1], in assay [2], in [3], in assay [4], in assay [5] and in assay [18] was “inactive” throughout. The Potency result in [19] is “inactive”. The compound was classed as inactive in [6], in [7], in assay [8], in assay [9], in assay [10] and in assay [11]. In addition, the compound was called inactive in assay [12], in [13], in [14], in assay [15], in assay [16] and in [17].
Regarding `Cc1ccc(N)c(C)c1`, the Potency result in [1], in [2], in assay [3], in assay [4], in [5] and in assay [18] was “inactive” each time. Moreover, the outcome in assay [6], in assay [7], in assay [8], in [9], in [10] and in assay [11] was inactive. The call in assay [12], in assay [13], in assay [14], in [15], in assay [16] and in assay [17] was inactive.
With `Nc1ccccc1C(=O)OCCc1ccccc1`, the Potency in assay [1] is 1.09 µM (active) and 433 nM (active); in assay [5] it was 48.8 µM (active) and 43.3 µM (active). The Potency result in [2], in assay [3], in [18] and in [19] was “inactive” each time. The compound was classed as inactive in assay [6], in assay [7], in assay [8], in assay [9], in assay [10] and in [11]. Moreover, the compound was classed as inactive in assay [12], in assay [13], in assay [14], in assay [15], in [16] and in assay [17].
Take `FC(Cl)(Cl)C(F)(Cl)Cl`: the Potency entry in assay [1], in [2], in assay [3], in assay [4] and in [5] was “inactive” throughout. Also, the compound was called inactive in assay [6], in assay [7], in assay [8], in assay [9], in [10] and in assay [11]. The call in [12], in assay [13], in assay [14], in assay [15], in assay [16] and in assay [17] was inactive.
`C[C@H]1[C@@H]2Cc3ccc(O)cc3[C@@]1(C)CCN2C`: the Potency entry in [1], in [2], in assay [3], in assay [4], in [5] and in assay [18] was “inactive” in each case. In addition, the Potency entry in [19] is “inactive”. Moreover, the result in [6], in [7], in assay [8], in assay [9], in assay [10] and in assay [11] was inactive. Besides, the outcome in assay [12], in assay [13], in [14], in assay [15], in assay [16] and in assay [17] was inactive.

Values taken from PubChem BioAssay (Tox21).
